Source: article PMC7862700, “An all-to-all approach to the identification of sequence-specific readers for epigenetic DNA modifications on cytosine”

Experiments:
Assay in all cases: DAPPL (digital affinity profiling via proximity ligation, sequencing); 10 mM Tris-HCl pH 7.5, 50 mM NaCl, 1 mM DTT, 4% glycerol, room temperature, 30 min; GST-TFs on glutathione beads, 16-mer random dsDNA library, 0.1% formaldehyde crosslink after washing; high values mean tight binding
Details in all cases: protein: recombinant; tags: N-terminal GST; dsDNA, one strand shown
ERF = molecular target: T1, ERF (Homo sapiens, UniProt P50548 1-548)
T1 sequence: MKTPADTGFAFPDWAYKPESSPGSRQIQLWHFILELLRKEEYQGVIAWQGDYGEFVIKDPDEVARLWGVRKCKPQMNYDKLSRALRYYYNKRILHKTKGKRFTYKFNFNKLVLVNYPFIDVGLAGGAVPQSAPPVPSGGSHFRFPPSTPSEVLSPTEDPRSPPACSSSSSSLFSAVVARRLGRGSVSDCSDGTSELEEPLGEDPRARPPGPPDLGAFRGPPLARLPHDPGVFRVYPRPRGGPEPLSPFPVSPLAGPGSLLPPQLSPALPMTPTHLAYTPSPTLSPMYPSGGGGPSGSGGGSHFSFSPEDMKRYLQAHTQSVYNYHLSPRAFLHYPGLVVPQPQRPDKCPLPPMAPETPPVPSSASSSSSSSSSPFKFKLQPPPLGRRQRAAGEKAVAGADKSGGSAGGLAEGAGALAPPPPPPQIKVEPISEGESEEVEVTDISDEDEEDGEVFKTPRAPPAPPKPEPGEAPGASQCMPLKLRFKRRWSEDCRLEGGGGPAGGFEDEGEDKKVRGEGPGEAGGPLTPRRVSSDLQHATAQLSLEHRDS
Summary of the method: (§1)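 In yeast, human transcription factors were expressed with a GST fusion, then pulled down on glutathione beads and given DNA barcodes. Pooled with a tag-only sample, they were exposed to 200 nmole of a 16-mer random double-stranded DNA library (Tris/NaCl/DTT/glycerol buffer, room temperature, 30 min), washed, crosslinked with 0.1% formaldehyde, proximity-ligated using BsaI/T4 ligase for 1 h at 37 °C, PCR-amplified and read on an Illumina NextSeq500. Each hexamer's frequency of reads for a factor, divided by the matching frequency for the tag-only sample, gives the binding signal.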

ETV3L = molecular target: T2, ETV3L (Homo sapiens, UniProt Q6ZN32 1-361)
T2 sequence: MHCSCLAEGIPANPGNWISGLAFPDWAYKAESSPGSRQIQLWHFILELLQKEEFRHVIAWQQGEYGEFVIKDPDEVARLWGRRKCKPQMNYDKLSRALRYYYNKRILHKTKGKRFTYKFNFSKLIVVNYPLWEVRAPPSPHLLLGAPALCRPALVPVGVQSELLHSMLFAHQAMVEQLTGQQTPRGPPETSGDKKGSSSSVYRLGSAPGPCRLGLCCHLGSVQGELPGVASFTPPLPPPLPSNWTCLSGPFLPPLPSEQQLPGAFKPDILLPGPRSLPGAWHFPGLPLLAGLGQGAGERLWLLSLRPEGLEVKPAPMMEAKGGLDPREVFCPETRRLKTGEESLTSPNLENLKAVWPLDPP
Summary of the method: as §1

ETS2 = molecular target: T3, ETS2 (Homo sapiens, UniProt P15036 1-469)
T3 sequence: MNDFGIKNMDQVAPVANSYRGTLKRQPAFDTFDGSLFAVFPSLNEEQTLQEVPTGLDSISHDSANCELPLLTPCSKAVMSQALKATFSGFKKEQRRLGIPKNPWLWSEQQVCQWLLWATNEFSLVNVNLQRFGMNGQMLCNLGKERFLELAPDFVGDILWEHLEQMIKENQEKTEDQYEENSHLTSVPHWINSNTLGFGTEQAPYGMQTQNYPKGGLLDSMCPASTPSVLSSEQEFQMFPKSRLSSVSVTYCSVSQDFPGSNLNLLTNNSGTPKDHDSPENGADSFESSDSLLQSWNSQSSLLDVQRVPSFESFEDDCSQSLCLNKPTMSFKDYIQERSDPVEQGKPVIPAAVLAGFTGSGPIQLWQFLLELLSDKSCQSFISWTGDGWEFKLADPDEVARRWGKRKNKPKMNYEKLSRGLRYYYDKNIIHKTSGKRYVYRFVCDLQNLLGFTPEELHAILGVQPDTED
Summary of the method: as §1

SPDEF = molecular target: T4, SPDEF (Homo sapiens, UniProt O95238 1-335)
T4 sequence: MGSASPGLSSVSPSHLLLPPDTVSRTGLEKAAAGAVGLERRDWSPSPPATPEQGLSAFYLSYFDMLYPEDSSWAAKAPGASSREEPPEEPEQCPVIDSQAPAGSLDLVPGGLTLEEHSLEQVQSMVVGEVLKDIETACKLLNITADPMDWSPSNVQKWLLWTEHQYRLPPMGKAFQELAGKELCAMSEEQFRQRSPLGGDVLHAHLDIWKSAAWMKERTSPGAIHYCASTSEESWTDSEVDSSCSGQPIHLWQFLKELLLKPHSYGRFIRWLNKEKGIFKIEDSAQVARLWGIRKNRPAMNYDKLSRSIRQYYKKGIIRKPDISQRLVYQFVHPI
Summary of the method: as §1

ETV7 = molecular target: T5, ETV7 (Homo sapiens, UniProt Q9Y603 1-341)
T5 sequence: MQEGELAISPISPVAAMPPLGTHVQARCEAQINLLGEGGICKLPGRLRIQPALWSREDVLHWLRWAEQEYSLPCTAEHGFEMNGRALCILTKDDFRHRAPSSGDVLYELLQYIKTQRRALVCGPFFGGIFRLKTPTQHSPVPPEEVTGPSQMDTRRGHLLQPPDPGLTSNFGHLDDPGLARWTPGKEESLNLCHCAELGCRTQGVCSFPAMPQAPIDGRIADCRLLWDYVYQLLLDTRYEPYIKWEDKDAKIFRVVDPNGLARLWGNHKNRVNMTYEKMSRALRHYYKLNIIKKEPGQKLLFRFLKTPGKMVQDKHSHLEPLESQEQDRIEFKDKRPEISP
Summary of the method: as §1

ELF5 = molecular target: T6, ELF5 (Homo sapiens, UniProt Q9UKW6-2 1-255)
T6 sequence: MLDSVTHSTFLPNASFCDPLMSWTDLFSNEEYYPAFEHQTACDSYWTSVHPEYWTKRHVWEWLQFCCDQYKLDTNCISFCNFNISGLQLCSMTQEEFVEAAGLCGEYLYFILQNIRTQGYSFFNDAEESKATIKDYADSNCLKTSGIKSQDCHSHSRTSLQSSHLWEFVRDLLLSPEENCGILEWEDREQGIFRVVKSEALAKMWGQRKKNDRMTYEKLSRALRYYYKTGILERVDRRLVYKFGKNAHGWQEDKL
Summary of the method: as §1

ETV3 = molecular target: T7, ETV3 (Homo sapiens, UniProt P41162-2 1-143)
T7 sequence: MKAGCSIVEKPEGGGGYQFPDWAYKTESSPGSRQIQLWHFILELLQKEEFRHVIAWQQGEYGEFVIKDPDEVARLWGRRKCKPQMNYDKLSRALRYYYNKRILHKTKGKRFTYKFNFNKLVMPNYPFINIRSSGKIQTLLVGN
Summary of the method: as §1

ETV6 = ETV6 (Homo sapiens, UniProt P41212 1-452)
Summary of the method: as §1

Sequence of ETV6 (P41212 whole entry): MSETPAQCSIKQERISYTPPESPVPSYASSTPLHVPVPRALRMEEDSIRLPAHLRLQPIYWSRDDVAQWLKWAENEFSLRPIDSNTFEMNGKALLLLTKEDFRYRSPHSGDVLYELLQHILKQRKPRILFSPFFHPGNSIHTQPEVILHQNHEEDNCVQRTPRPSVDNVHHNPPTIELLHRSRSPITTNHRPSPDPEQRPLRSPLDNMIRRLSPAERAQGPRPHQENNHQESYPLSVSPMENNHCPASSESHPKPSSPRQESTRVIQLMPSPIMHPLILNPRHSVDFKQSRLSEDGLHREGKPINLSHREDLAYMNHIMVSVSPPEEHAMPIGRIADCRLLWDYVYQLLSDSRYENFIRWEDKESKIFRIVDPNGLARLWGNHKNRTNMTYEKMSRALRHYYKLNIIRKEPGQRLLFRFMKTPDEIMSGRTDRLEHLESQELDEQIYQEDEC

| Sequence | binding signal (ERF) | binding signal (ETV3L) | binding signal (ETS2) | binding signal (SPDEF) | binding signal (ETV7) | binding signal (ELF5) | binding signal (ETV3) | binding signal (ETV6) |
| --- | --- | --- | --- | --- | --- | --- | --- | --- |
| TAGCAA | 1.28 fold enrichment (6-mer frequency, TF over GST control) | 1.22 fold enrichment (6-mer frequency, TF over GST control) | 1.26 fold enrichment (6-mer frequency, TF over GST control) | 1.23 fold enrichment (6-mer frequency, TF over GST control) | 1.25 fold enrichment (6-mer frequency, TF over GST control) | 1.23 fold enrichment (6-mer frequency, TF over GST control) | 1.34 fold enrichment (6-mer frequency, TF over GST control) | 1.29 fold enrichment (6-mer frequency, TF over GST control) |
| TTTTAG | 1.26 fold enrichment (6-mer frequency, TF over GST control) | 1.26 fold enrichment (6-mer frequency, TF over GST control) | 1.2 fold enrichment (6-mer frequency, TF over GST control) | 1.12 fold enrichment (6-mer frequency, TF over GST control) | 1.24 fold enrichment (6-mer frequency, TF over GST control) | 1.06 fold enrichment (6-mer frequency, TF over GST control) | 1.21 fold enrichment (6-mer frequency, TF over GST control) | 1.19 fold enrichment (6-mer frequency, TF over GST control) |
| TCGCAA | 1.27 fold enrichment (6-mer frequency, TF over GST control) | 1.1 fold enrichment (6-mer frequency, TF over GST control) | 1.05 fold enrichment (6-mer frequency, TF over GST control) | 1.09 fold enrichment (6-mer frequency, TF over GST control) | 1.01 fold enrichment (6-mer frequency, TF over GST control) | 1.06 fold enrichment (6-mer frequency, TF over GST control) | 1.13 fold enrichment (6-mer frequency, TF over GST control) | 1.09 fold enrichment (6-mer frequency, TF over GST control) |
| ACACTC | 1.06 fold enrichment (6-mer frequency, TF over GST control) | 1.08 fold enrichment (6-mer frequency, TF over GST control) | 1.14 fold enrichment (6-mer frequency, TF over GST control) | 1.02 fold enrichment (6-mer frequency, TF over GST control) | 1.07 fold enrichment (6-mer frequency, TF over GST control) | 1.05 fold enrichment (6-mer frequency, TF over GST control) | 1.16 fold enrichment (6-mer frequency, TF over GST control) | 1.11 fold enrichment (6-mer frequency, TF over GST control) |
| GCGTCC | 1.32 fold enrichment (6-mer frequency, TF over GST control) | 1.24 fold enrichment (6-mer frequency, TF over GST control) | 1.18 fold enrichment (6-mer frequency, TF over GST control) | 1.56 fold enrichment (6-mer frequency, TF over GST control) | 1.17 fold enrichment (6-mer frequency, TF over GST control) | 1.25 fold enrichment (6-mer frequency, TF over GST control) | 1.24 fold enrichment (6-mer frequency, TF over GST control) | 1.19 fold enrichment (6-mer frequency, TF over GST control) |
| GAAGCT | 1.59 fold enrichment (6-mer frequency, TF over GST control) | 1.58 fold enrichment (6-mer frequency, TF over GST control) | 1.54 fold enrichment (6-mer frequency, TF over GST control) | 1.51 fold enrichment (6-mer frequency, TF over GST control) | 1.54 fold enrichment (6-mer frequency, TF over GST control) | 1.71 fold enrichment (6-mer frequency, TF over GST control) | 1.75 fold enrichment (6-mer frequency, TF over GST control) | 1.59 fold enrichment (6-mer frequency, TF over GST control) |
| CTGAAG | 1.26 fold enrichment (6-mer frequency, TF over GST control) | 1.09 fold enrichment (6-mer frequency, TF over GST control) | 1.22 fold enrichment (6-mer frequency, TF over GST control) | 1.15 fold enrichment (6-mer frequency, TF over GST control) | 1.07 fold enrichment (6-mer frequency, TF over GST control) | 1.06 fold enrichment (6-mer frequency, TF over GST control) | 1.05 fold enrichment (6-mer frequency, TF over GST control) | 1.05 fold enrichment (6-mer frequency, TF over GST control) |
| CACACA | 1.16 fold enrichment (6-mer frequency, TF over GST control) | 1.22 fold enrichment (6-mer frequency, TF over GST control) | 1.14 fold enrichment (6-mer frequency, TF over GST control) | 1.07 fold enrichment (6-mer frequency, TF over GST control) | 1.1 fold enrichment (6-mer frequency, TF over GST control) | 1.06 fold enrichment (6-mer frequency, TF over GST control) | 1.1 fold enrichment (6-mer frequency, TF over GST control) | 1.18 fold enrichment (6-mer frequency, TF over GST control) |
| TAGATC | 1.18 fold enrichment (6-mer frequency, TF over GST control) | 1.13 fold enrichment (6-mer frequency, TF over GST control) | 1.13 fold enrichment (6-mer frequency, TF over GST control) | 1.43 fold enrichment (6-mer frequency, TF over GST control) | 1.06 fold enrichment (6-mer frequency, TF over GST control) | 1.02 fold enrichment (6-mer frequency, TF over GST control) | 1.09 fold enrichment (6-mer frequency, TF over GST control) | 1.02 fold enrichment (6-mer frequency, TF over GST control) |
| CAACTG | 1.18 fold enrichment (6-mer frequency, TF over GST control) | 1.17 fold enrichment (6-mer frequency, TF over GST control) | 1.13 fold enrichment (6-mer frequency, TF over GST control) | 1.08 fold enrichment (6-mer frequency, TF over GST control) | 1.06 fold enrichment (6-mer frequency, TF over GST control) | 1.08 fold enrichment (6-mer frequency, TF over GST control) | 1.16 fold enrichment (6-mer frequency, TF over GST control) | 1.12 fold enrichment (6-mer frequency, TF over GST control) |
| TACACA | 1.24 fold enrichment (6-mer frequency, TF over GST control) | 1.15 fold enrichment (6-mer frequency, TF over GST control) | 1.16 fold enrichment (6-mer frequency, TF over GST control) | 1.27 fold enrichment (6-mer frequency, TF over GST control) | 1.19 fold enrichment (6-mer frequency, TF over GST control) | 1.13 fold enrichment (6-mer frequency, TF over GST control) | 1.13 fold enrichment (6-mer frequency, TF over GST control) | 1.21 fold enrichment (6-mer frequency, TF over GST control) |
| TTAAAT | 1.1 fold enrichment (6-mer frequency, TF over GST control) | 1.22 fold enrichment (6-mer frequency, TF over GST control) | 1.19 fold enrichment (6-mer frequency, TF over GST control) | 1.16 fold enrichment (6-mer frequency, TF over GST control) | 1.21 fold enrichment (6-mer frequency, TF over GST control) | 1.08 fold enrichment (6-mer frequency, TF over GST control) | 1.15 fold enrichment (6-mer frequency, TF over GST control) | 1.23 fold enrichment (6-mer frequency, TF over GST control) |
